From the supplement of paper PMC12645437, “Orthogonal IMiD-Degron Pairs Induce Selective Protein Degradation in Cells” (ACS Chemical Biology, 2025) come the findings set out here.

The full ranking holds about 8,300 sequences; the median of “log2 fold change of degron read counts, EGFP-low vs EGFP+ sorted cells (limma voom), compound-induced degradation” is about -1.1, and the highest 2% start at about 3.2. Shown is part of a subset that was picked to be rich in the highest values.

This assay concerns the target T1, CRBN, Q96SW2.
T1 chain: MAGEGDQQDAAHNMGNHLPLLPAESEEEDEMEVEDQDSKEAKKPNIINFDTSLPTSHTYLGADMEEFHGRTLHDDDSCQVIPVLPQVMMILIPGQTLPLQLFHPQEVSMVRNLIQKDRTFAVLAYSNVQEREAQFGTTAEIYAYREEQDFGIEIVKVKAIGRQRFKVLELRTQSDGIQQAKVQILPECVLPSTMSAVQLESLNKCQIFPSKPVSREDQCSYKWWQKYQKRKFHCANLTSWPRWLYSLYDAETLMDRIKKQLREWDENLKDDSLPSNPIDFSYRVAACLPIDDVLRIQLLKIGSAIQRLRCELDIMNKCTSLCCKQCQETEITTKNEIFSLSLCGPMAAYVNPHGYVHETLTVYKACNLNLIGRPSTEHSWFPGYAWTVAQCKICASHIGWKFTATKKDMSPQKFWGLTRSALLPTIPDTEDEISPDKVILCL
Put plainly: log2 fold change of degron read counts, EGFP-low vs EGFP+ sorted cells (limma voom), compound-induced degradation; higher = more compound-induced degradation of the degron-EGFP fusion; degrons are variants of IKZF1/3 zinc finger 2; compound dose not given here. The settings on record: Jurkat, 18 h. Here is the method:
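Pooled library of 8380 IKZF3 ZF2 degron mutants (positions 146-167 varied within the IKZF3 130-189 degron; only the varied core is printed, flanks not printed) fused to EGFP with IRES-mCherry, lentivirally expressed in Jurkat cells. mCherry+ cells were treated with one IMiD compound for 18 h (dose not stated) and FACS-sorted into EGFP-low and EGFP+ populations. Degron sequences were counted by NGS, and log2FC (EGFP-low vs EGFP+) was estimated by limma voom over 3 biological replicates.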

The mark [1] stands for this setting: compound: compound 19 (5-tert-butyl-thalidomide).
The mark [2] stands for this setting: compound: compound 22 (5-morpholino-thalidomide).
[3] abbreviates: compound: compound 33 (diphenyl IMiD analogue).
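Further: pooled lentiviral library of zinc finger degron-EGFP fusions in mCherry-positive Jurkat cells, FACS-sorted after compound exposure, with degron abundance counted by next-generation sequencing.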

For the sequence FECNQCGRAFTQKGNLLRHIKL [46F_47E_49N_50Q_52G_53R_54A_55F_67L_, Q9UKT9], the “log2 fold change of degron read counts” value was -3.75 under setting [1], -4.2 under setting [2], -2.96 under setting [3] and -3.19 (compound: thalidomide).

LQCNQCGFPCTQKGNLLRHIKL [46L_47Q_49N_50Q_52G_53F_54P_55C_67L_, Q9UKT9]: the “log2 fold change of degron read counts” value under setting [1] was -2.34, the “log2 fold change of degron read counts” value under setting [2] is -3, the “log2 fold change of degron read counts” value under setting [3] is -2.68 and the “log2 fold change of degron read counts” value (compound: thalidomide) is -1.74.

With FQCDQCGALFTQKGNLLRHIKL [46F_47Q_49D_50Q_52G_53A_54L_55F_67L_, Q9UKT9], the “log2 fold change of degron read counts” value is -3.22 under setting [1], -2 under setting [2], -1.8 under setting [3] and -0.219 (compound: thalidomide).

Take FGCPQCGAMFTQKGNLLRHIKL [46F_47G_49P_50Q_52G_53A_54M_55F_67L_, Q9UKT9]: the “log2 fold change of degron read counts” value under setting [1] was 1.86, the “log2 fold change of degron read counts” value under setting [2] is -1.68, the “log2 fold change of degron read counts” value under setting [3] is 0.259 and the “log2 fold change of degron read counts” value (compound: thalidomide) is -2.04.

As to LICEICGFVCTQKGNLLRHIKL [46L_47I_49E_50I_52G_53F_54V_55C_67L_, Q9UKT9], the “log2 fold change of degron read counts” value under setting [1] was -0.507, the “log2 fold change of degron read counts” value under setting [2] was 0.245, the “log2 fold change of degron read counts” value under setting [3] was 1.34 and the “log2 fold change of degron read counts” value (compound: thalidomide) amounted to 1.57.

In the case of FECNQCGANFTQKGNLLRHIKL [46F_47E_49N_50Q_52G_53A_54N_55F_67L_, Q9UKT9], the “log2 fold change of degron read counts” value was -3.06 under setting [1], -3.6 under setting [2], -1.14 under setting [3] and -1.62 (compound: thalidomide).

In the case of FLCDICGAQFTQKGNLLRHIKL [46F_47L_49D_50I_52G_53A_54Q_55F_67L_, Q9UKT9], the “log2 fold change of degron read counts” value by setting is: under setting [1], -0.363; under setting [2], -1.53; under setting [3], 0.682; (compound: thalidomide) 0.0613.

As for FDCDICGAQFTQKGNLLRHIKL [46F_47D_49D_50I_52G_53A_54Q_55F_67L_, Q9UKT9], the “log2 fold change of degron read counts” value runs as follows: under setting [1], 0.389; under setting [2], -1.35; under setting [3], -1.71; (compound: thalidomide) -1.04.

On to FTCDICGAQFTQKGNLLRHIKL [46F_47T_49D_50I_52G_53A_54Q_55F_67L_, Q9UKT9], for which the “log2 fold change of degron read counts” value by setting is: under setting [1], -0.504; under setting [2], 1.41; under setting [3], 1.33; (compound: thalidomide) 1.15.

In the case of FWCDICGAQFTQKGNLLRHIKL [46F_47W_49D_50I_52G_53A_54Q_55F_67L_, Q9UKT9], the “log2 fold change of degron read counts” value reads like this: under setting [1], 2.88; under setting [2], 3.68; under setting [3], 1.52; (compound: thalidomide) 0.174.

On to FCCDICGAQFTQKGNLLRHIKL [46F_47C_49D_50I_52G_53A_54Q_55F_67L_, Q9UKT9], for which the “log2 fold change of degron read counts” value came to 1.75 under setting [1], 1.58 under setting [2], 1.41 under setting [3] and 0.205 (compound: thalidomide).

Take FYCDICGAQFTQKGNLLRHIKL [46F_47Y_49D_50I_52G_53A_54Q_55F_67L_, Q9UKT9]: the “log2 fold change of degron read counts” value under setting [1] came out at 3.18, the “log2 fold change of degron read counts” value under setting [2] was found to be 3.55, the “log2 fold change of degron read counts” value under setting [3] turned out to be 2.11 and the “log2 fold change of degron read counts” value (compound: thalidomide) is -0.00703.

Take FFCDICGAQFTQKGNLLRHIKL [46F_47F_49D_50I_52G_53A_54Q_55F_67L_, Q9UKT9]: the “log2 fold change of degron read counts” value under setting [1] stood at 3.41, the “log2 fold change of degron read counts” value under setting [2] stood at 3.28, the “log2 fold change of degron read counts” value under setting [3] was 1.67 and the “log2 fold change of degron read counts” value (compound: thalidomide) was 0.0187.

Turning to FHCDICGAQFTQKGNLLRHIKL [46F_47H_49D_50I_52G_53A_54Q_55F_67L_, Q9UKT9], the “log2 fold change of degron read counts” value under setting [1] worked out at 1.04, the “log2 fold change of degron read counts” value under setting [2] worked out at 1.14, the “log2 fold change of degron read counts” value under setting [3] was -0.0246 and the “log2 fold change of degron read counts” value (compound: thalidomide) was -1.24.

As for FQCDICGAQFTQKGNLLRHIKL [46F_47Q_49D_50I_52G_53A_54Q_55F_67L_, Q9UKT9], the “log2 fold change of degron read counts” value reads like this: under setting [1], -0.785; under setting [2], 1.6; under setting [3], 1.09; (compound: thalidomide) 2.9.

As for FSCPQCGARFTQKGNLLRHIKL [46F_47S_49P_50Q_52G_53A_54R_55F_67L_, Q9UKT9], the “log2 fold change of degron read counts” value was 0.264 under setting [1], -0.514 under setting [2], -0.493 under setting [3] and -0.61 (compound: thalidomide).

With LRCPICGFHCTQKGNLLRHIKL [46L_47R_49P_50I_52G_53F_54H_55C_67L_, Q9UKT9], the “log2 fold change of degron read counts” value by setting is: under setting [1], -0.0105; under setting [2], 0.25; under setting [3], 1.59; (compound: thalidomide) 2.32.

Take FECEICGHTFTQKGNLLRHIKL [46F_47E_49E_50I_52G_53H_54T_55F_67L_, Q9UKT9]: the “log2 fold change of degron read counts” value runs as follows: under setting [1], -3.53; under setting [2], -3.12; under setting [3], -2.68; (compound: thalidomide) -2.57.
